Consider nine compounds from PubChem BioAssay (EPA / NIEHS).

For test [1], the target named is Transcriptional activator Myb (Homo sapiens) (UniProt P10242). Nature of the test: ATG_Myb_CIS: Attagene CIS-FACTORIAL HepG2 Assay for human Myeloblastosis (Myb) Proto-Oncogene Transcription Factor (AID 2282986). The following applies: HepG2 Attagene CIS-FACTORIAL Myb reporter transcription; actives raise or lower the signal. In outline:
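Fluorescence signals from capillary electrophoresis of RT-PCR-amplified reporter cDNA give the read-out. Cells: HepG2 transfected with multiple cis-regulated reporter units. Exposure lasts 24 hours; DMSO defines baseline for gain or loss of signal.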

Test [2] addresses Nuclear respiratory factor 1 (Homo sapiens) (UniProt Q16656). Nature of the test: ATG_NRF1_CIS: Attagene CIS-FACTORIAL HepG2 Assay for human Nuclear Respiratory Factor 1 (NRF1) Orphan Gene (AID 2282987). The conditions noted are these: HepG2 NRF1 cis-element reporter, Attagene multiplex; actives raise or lower the signal. The method, boiled down:
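Transcriptional reporter readout, one component of a 52-endpoint multiplexed HepG2 panel. Exposure 24 h; mRNA detected via RT-PCR and fluorescent capillary electrophoresis; fitting in both directions against DMSO.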

Test [3] is described as follows: ATG_NFI_CIS: Attagene CIS-FACTORIAL HepG2 Assay for human Nuclear Factor I (NFI) (AID 2282989). The conditions noted are these: HepG2 cis-regulatory reporter, NFI response element transcription; actives raise or lower the signal. In outline:
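Transfected HepG2 liver cells, exposed 24 h, supplied total RNA for oligo(dT) reverse transcription and reporter-specific PCR. Labelled, HpaI-cut fragments were sized by capillary electrophoresis; DMSO set the baseline for bidirectional fitting.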

For test [4], the target named is Myc proto-oncogene protein (Homo sapiens) (UniProt P01106). Nature of the test: ATG_Myc_CIS: Attagene CIS-FACTORIAL HepG2 Assay for human Myelocytomatosis (Myc) Proto-Oncogene Transcription Factor (AID 2282990). The conditions noted are these: HepG2, Attagene cis-reporter transcription factor activity; actives raise or lower the signal. The method, boiled down: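 DMSO-normalised, bidirectionally fitted reporter mRNA signal. HepG2 cells transfected with cis reporter constructs, treated 24 h; transcripts detected by RT-PCR, 6-FAM primer extension and CE.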
Sequence of Myc proto-oncogene protein (Homo sapiens) (P01106 whole entry, looked up): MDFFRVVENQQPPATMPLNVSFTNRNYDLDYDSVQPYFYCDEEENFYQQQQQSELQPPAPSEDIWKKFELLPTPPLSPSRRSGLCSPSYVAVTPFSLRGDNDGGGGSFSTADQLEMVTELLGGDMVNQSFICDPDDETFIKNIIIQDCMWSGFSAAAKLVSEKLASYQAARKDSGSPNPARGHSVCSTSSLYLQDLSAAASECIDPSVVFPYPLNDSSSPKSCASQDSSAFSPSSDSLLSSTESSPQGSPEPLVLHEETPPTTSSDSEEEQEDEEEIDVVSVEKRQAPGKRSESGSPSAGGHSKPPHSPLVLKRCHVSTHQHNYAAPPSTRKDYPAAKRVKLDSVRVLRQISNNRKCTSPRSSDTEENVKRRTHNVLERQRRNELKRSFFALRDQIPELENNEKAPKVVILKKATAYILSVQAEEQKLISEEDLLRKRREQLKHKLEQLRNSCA

Test [5] in a line: ATG_NRF2_ARE_CIS: Attagene CIS-FACTORIAL HepG2 Assay for human Nuclear Factor Erythroid 2 Related Factor 2 (NFR2) response to Antioxidant Response Elements (ARE) (AID 2282992).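 As to AC50: reporter mRNA level measured by RT-PCR and capillary electrophoresis fluorescence.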 The conditions noted are these: HepG2 Attagene ARE/NRF2 reporter, transcription factor activity; actives raise or lower the signal. The method, boiled down: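 Multiplexed reporter mRNA profiling in HepG2 after a 24 h chemical exposure. Curves fitted in both directions relative to DMSO negative control.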

The nature of test [6]: ATG_Oct_MLP_CIS: Attagene CIS-FACTORIAL HepG2 Assay for human Octamer-Binding Transcription Factor (Oct) (AID 2282993). The following applies: HepG2 Attagene cis-factorial Oct reporter, mRNA; actives raise or lower the signal. The method, boiled down: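 Using HepG2 cells bearing transfected cis-reporter constructs, mRNA induction was read after 24 h by fluorescent RT-PCR and capillary electrophoresis, with DMSO defining baseline for gain- or loss-of-signal fits.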

The target in test [7] is Cellular tumor antigen p53 (Homo sapiens) (UniProt P04637). As to the kind of experiment: ATG_p53_CIS: Attagene CIS-FACTORIAL HepG2 Assay for human p53 Transcription Factor (AID 2282994). The following applies: HepG2 p53 cis-element reporter, Attagene mRNA; actives raise or lower the signal. The method, boiled down:
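Multiplexed reporter mRNA assay in human HepG2 liver cells; cis-regulated units report endogenous factor activity. Values come from bidirectional curve fitting against DMSO negative control after 24 h treatment.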

Test [8] has as its target human Peroxisome Proliferator-activated Receptor alpha (PPARa), PPARA (gene 5465) (UniProt Q07869). As to the kind of experiment: ATG_PPARa_TRANS: Attagene TRANS-FACTORIAL HepG2 Assay for human Peroxisome Proliferator-activated Receptor alpha (PPARa) (AID 2283001; active = hit-call score of the fitted dose curve at least 0.9, where 1 is the maximum). The method, boiled down: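 HepG2 cells transiently transfected with multiplexed GAL4-UAS reporter units and chimeric NR-Gal4 constructs were dosed for 24 h. Reporter mRNA was measured by RT-PCR with fluorescent labelling and capillary electrophoresis; gain of signal fitted against DMSO.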

In test [9] the target is human Peroxisome Proliferator-activated Receptor delta (PPARd), PPARD (gene 5467) (UniProt Q03181). Nature of the test: ATG_PPARd_TRANS: Attagene TRANS-FACTORIAL HepG2 Assay for human Peroxisome Proliferator-activated Receptor delta (PPARd) (AID 2283002; active = hit-call score of the fitted dose curve at least 0.9, where 1 is the maximum). In outline: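 Measured quantity: GAL4-UAS reporter transcript induction in HepG2 after 24 h chemical dosing, with NR-Gal4 chimeras supplied by transient transfection. Detection by RT-PCR and capillary electrophoresis; upward fit against DMSO.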
Sequence of human Peroxisome Proliferator-activated Receptor delta (PPARd), PPARD (gene 5467) (Q03181 whole entry, looked up, the tested form may be a part): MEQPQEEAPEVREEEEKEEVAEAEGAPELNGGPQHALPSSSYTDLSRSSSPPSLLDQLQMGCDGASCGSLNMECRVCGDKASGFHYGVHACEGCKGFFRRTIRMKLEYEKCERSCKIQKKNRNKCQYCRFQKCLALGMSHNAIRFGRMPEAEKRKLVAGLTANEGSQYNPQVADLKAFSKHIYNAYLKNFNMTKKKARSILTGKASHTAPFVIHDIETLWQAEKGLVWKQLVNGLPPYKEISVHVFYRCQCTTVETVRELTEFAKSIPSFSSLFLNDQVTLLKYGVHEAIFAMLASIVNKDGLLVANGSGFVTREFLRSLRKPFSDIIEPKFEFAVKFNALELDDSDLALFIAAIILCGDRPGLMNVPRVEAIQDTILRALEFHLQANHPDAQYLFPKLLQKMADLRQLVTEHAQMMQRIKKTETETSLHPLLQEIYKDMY

Test [10] concerns the target Peroxisome proliferator-activated receptor gamma (Homo sapiens) (UniProt P37231). Nature of the test: ATG_PPARg_TRANS: Attagene TRANS-FACTORIAL HepG2 Assay for human Peroxisome Proliferator-activated Receptor-gamma (PPARg) (AID 2283007; active = hit-call score of the fitted dose curve at least 0.9, where 1 is the maximum). The method, boiled down: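 Multiplexed reporter transcription units in HepG2, 24 h dosing, reporter transcripts quantified by fluorescent RT-PCR and capillary electrophoresis. Increase over DMSO scored.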

Test [11] concerns the target Nuclear receptor subfamily 1 group I member 2 (Homo sapiens) (UniProt O75469). Nature of the test: ATG_PXR_TRANS: Attagene TRANS-FACTORIAL HepG2 Assay for human Pregnane X Receptor (PXR) (AID 2283008; active = hit-call score of the fitted dose curve at least 0.9, where 1 is the maximum). In outline: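 Measures mRNA induction of a GAL4-UAS-driven reporter in human HepG2 cells transiently expressing PXR fused to Gal4, following 24 h treatment. DMSO served as negative control and baseline.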

Test [12] is described as follows: ATG_NF_kB_CIS: Attagene CIS-FACTORIAL HepG2 Assay for human Nuclear Factor Kappa B (NF-kB) (AID 2282991). The conditions noted are these: HepG2 Attagene cis-factorial NF-kB reporter mRNA; actives raise or lower the signal. The method, boiled down:
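HepG2, transient multi-reporter transfection, cis promoter elements (endogenous TFs). 24 h exposure. Total RNA → RT → PCR → 6-FAM label → HpaI → CE. Gain/loss vs DMSO.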

The target in test [13] is human Retinoic Acid Receptor gamma (RARg), RARG (gene 5916) (UniProt P13631). As to the kind of experiment: ATG_RARg_TRANS: Attagene TRANS-FACTORIAL HepG2 Assay for human Retinoic Acid Receptor gamma (RARg) (AID 2283009; active = hit-call score of the fitted dose curve at least 0.9, where 1 is the maximum). In outline:
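HepG2, RARg-GAL4 TRANS system, 24 h exposure; reporter mRNA by RT-PCR + CE fluorescence; increase over DMSO.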

Test [14] is described as follows: BSK_3C_TissueFactor: BioMAP Diversity Plus: 3C Assay for Tissue Factor Biomarker Activity (AID 2282997). The following applies: BioMAP 3C HUVEC, tissue factor biomarker readout; actives raise or lower the signal. In outline:
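Primary human umbilical vein endothelial cells in the 3C system were exposed to test chemical for 24 h, then Tissue Factor measured by ELISA. Activity was fitted bidirectionally against DMSO as negative control and baseline.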

Test [15] can be described thus: BSK_3C_uPAR: BioMAP Diversity Plus: 3C Assay for Urokinase-type plasminogen activator receptor (uPAR) Biomarker Activity (AID 2282998). The conditions noted are these: BioMAP 3C HUVEC, uPAR biomarker ELISA; actives raise or lower the signal. The method, boiled down:
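In this endothelial cell-based assay, human umbilical vein primary cells were treated with chemicals and harvested at 24 h. uPAR was quantified using ELISA, with gains or losses fitted relative to DMSO controls.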

A short description of test [16]: BSK_3C_VCAM1: BioMAP Diversity Plus: 3C Assay for Vascular cell adhesion molecule 1 (VCAM1) Biomarker Activity (AID 2282999). The following applies: BioMAP 3C HUVEC, VCAM1 ELISA, cytokine-stimulated; actives raise or lower the signal. In outline: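 Human umbilical vein endothelial cells were dosed with compound for 24 h, after which cell-surface VCAM-1 was quantified by ELISA. Bidirectional curve fitting used DMSO as negative control and activity baseline.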
For orientation: In an ELISA, binding on a coated surface is turned into a signal by an enzyme label.

Test [17] in a line: BSK_4H_Eotaxin3: BioMAP Diversity Plus: 4H Assay for Eotaxin 3 Biomarker Activity (AID 2283000).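 As to outcome: CCL26 protein level quantified by ELISA in parallel with SRB cytotoxicity check.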 The following applies: primary human endothelial cells (HUVEC); actives raise or lower the signal. In outline: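 HUVEC, 24 h post-dose, ELISA for Eotaxin-3/CCL26. Gain or loss of signal fitted bidirectionally vs DMSO baseline.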
Read-out in test [18]: Intercellular Adhesion Molecule 1 (ICAM1), ICAM1 (gene 3383)
Nature of the test: BSK_3C_ICAM1: BioMAP Diversity Plus: 3C Assay for Intercellular Adhesion Molecule 1 (ICAM1) Biomarker Activity (AID 2283003). The conditions noted are these: primary human endothelial cells (HUVEC); actives raise or lower the signal. In outline:
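Human vascular endothelial primary cells, 3C conditions, 24 h treatment. ICAM-1 by ELISA.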

Test [19] in a line: BSK_3C_Proliferation: Cell Proliferation Assessment in the BioMAP Diversity Plus: 3C Assay (AID 2283006).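 As to AC50: potency may reflect either rise or fall in cell number versus DMSO.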 The conditions noted are these: primary human endothelial cells (HUVEC). In outline: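 Proliferation of human vascular endothelial primary cells after 48 h dosing, quantified as SRB-stained protein at 560 nm relative to DMSO.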
Test [20] deals with Retinoic acid receptor alpha (Homo sapiens) (UniProt P10276). Nature of the test: ATG_RARa_TRANS: Attagene TRANS-FACTORIAL HepG2 Assay for human Retinoic Acid Receptor alpha (RARa) (AID 2283005; active = hit-call score of the fitted dose curve at least 0.9, where 1 is the maximum). In outline:
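HepG2 cells transiently transfected with multiple reporter units expressing chimeric RARα-GAL4 fusion, with GAL4-UAS-driven reporters. After 24 h compound exposure, reporter mRNA induction quantified by RT-PCR and capillary electrophoresis with fluorescent labeling; gain-of-signal fitted relative to DMSO control.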

Several values for one entry are separate records, joined by “and”; a condition that tells them apart may be missing. Equal values may be shown once. Results filed as inconclusive are left out. Activity calls are given as the source filed them. The calls were made as follows, unless noted: active = hit-call score of the fitted dose curve at least 0.9, where 1 is the maximum; inactive = score below 0.9.

Sequence of Transcriptional activator Myb (Homo sapiens) (P10242 whole entry, looked up): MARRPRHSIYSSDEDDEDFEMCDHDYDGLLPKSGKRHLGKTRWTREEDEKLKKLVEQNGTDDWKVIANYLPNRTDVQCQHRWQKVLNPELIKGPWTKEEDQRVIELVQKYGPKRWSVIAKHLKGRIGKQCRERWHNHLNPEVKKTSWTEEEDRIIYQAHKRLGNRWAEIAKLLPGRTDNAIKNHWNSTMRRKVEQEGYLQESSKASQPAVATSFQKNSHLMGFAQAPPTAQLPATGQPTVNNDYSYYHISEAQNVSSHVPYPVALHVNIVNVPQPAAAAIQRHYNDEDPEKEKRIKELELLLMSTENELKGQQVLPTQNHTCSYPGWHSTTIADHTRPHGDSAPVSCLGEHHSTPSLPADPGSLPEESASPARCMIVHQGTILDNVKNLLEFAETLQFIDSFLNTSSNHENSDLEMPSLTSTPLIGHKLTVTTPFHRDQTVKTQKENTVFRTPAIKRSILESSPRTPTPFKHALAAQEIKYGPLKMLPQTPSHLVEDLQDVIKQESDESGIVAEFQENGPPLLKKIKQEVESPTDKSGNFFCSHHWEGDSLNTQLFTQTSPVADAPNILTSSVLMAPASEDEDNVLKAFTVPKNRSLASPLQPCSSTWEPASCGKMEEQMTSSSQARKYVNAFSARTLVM
Sequence of Nuclear receptor subfamily 1 group I member 2 (Homo sapiens) (O75469 whole entry, looked up, the tested form may be a part): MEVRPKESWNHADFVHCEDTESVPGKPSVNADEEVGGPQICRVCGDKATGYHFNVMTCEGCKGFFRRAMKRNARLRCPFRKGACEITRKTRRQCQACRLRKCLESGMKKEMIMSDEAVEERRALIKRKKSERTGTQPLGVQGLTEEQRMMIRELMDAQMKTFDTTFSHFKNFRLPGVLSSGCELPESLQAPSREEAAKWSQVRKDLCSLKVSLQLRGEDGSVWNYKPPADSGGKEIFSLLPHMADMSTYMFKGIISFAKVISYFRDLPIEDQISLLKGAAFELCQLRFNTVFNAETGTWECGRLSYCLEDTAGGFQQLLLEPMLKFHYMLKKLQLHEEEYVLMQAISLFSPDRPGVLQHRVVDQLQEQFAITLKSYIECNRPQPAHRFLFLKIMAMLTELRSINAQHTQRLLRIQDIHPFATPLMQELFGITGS
Sequence of human Retinoic Acid Receptor gamma (RARg), RARG (gene 5916) (P13631 whole entry, looked up, the tested form may be a part): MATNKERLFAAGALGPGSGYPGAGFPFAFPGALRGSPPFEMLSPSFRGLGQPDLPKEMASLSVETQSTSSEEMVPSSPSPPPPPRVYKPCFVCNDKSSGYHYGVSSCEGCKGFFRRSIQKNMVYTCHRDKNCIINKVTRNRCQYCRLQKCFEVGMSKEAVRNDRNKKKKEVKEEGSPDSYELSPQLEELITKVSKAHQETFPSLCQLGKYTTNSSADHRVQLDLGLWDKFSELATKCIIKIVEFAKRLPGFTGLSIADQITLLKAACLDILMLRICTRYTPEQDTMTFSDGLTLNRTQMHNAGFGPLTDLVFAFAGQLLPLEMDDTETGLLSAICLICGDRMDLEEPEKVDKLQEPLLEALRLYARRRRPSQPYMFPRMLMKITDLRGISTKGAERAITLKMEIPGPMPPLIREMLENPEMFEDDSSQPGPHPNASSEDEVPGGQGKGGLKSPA
Sequence of Nuclear respiratory factor 1 (Homo sapiens) (Q16656 whole entry, looked up): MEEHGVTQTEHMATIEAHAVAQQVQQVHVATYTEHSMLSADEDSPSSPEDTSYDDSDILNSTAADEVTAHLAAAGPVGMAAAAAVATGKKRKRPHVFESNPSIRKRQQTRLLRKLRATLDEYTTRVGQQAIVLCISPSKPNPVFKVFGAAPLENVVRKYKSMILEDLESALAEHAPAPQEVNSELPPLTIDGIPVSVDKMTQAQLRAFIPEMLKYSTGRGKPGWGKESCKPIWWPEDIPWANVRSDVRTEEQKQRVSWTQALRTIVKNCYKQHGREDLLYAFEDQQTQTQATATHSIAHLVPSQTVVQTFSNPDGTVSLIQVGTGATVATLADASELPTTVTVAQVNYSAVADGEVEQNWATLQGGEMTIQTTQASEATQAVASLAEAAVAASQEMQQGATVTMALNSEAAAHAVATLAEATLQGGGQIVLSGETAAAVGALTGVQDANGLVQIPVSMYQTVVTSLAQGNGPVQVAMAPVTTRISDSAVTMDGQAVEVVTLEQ
Sequence of Cellular tumor antigen p53 (Homo sapiens) (P04637 whole entry, looked up): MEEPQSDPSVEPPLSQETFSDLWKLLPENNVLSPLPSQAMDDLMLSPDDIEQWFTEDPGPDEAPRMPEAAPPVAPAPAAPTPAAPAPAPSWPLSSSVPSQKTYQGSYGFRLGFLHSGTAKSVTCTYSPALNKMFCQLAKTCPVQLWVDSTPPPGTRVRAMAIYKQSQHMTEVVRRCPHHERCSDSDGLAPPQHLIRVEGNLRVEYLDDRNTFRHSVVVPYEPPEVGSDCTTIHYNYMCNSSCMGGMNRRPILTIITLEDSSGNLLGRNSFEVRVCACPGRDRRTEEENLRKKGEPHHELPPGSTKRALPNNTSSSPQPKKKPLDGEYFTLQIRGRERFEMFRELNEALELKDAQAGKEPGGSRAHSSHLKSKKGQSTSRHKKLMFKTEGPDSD
Sequence of Peroxisome proliferator-activated receptor gamma (Homo sapiens) (P37231 whole entry, looked up): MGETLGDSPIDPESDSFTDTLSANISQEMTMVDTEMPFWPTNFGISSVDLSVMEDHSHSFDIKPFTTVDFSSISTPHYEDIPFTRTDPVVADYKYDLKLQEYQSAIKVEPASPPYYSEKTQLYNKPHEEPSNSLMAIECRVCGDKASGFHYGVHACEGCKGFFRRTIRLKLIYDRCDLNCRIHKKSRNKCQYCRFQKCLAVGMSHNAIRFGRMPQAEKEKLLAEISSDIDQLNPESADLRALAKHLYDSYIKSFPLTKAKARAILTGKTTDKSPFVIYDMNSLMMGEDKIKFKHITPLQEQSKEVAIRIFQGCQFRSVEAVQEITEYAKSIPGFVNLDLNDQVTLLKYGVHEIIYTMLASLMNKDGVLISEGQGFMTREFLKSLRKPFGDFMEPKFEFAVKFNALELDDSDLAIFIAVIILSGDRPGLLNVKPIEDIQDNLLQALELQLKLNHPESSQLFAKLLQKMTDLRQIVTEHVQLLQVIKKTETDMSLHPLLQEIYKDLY
Sequence of human Peroxisome Proliferator-activated Receptor alpha (PPARa), PPARA (gene 5465) (Q07869 whole entry, looked up, the tested form may be a part): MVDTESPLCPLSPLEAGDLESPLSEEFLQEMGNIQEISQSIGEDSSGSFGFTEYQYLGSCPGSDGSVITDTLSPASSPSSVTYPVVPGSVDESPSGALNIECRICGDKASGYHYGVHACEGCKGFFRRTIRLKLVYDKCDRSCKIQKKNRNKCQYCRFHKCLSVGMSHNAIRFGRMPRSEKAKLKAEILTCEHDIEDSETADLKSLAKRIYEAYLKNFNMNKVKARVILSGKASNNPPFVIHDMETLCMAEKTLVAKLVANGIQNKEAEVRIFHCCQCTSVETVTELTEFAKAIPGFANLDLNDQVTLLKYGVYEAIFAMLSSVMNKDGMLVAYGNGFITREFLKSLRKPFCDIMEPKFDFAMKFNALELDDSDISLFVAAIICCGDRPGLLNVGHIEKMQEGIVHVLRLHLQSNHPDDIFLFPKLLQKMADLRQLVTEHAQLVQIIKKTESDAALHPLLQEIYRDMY
Sequence of Retinoic acid receptor alpha (Homo sapiens) (P10276 whole entry, looked up, the tested form may be a part): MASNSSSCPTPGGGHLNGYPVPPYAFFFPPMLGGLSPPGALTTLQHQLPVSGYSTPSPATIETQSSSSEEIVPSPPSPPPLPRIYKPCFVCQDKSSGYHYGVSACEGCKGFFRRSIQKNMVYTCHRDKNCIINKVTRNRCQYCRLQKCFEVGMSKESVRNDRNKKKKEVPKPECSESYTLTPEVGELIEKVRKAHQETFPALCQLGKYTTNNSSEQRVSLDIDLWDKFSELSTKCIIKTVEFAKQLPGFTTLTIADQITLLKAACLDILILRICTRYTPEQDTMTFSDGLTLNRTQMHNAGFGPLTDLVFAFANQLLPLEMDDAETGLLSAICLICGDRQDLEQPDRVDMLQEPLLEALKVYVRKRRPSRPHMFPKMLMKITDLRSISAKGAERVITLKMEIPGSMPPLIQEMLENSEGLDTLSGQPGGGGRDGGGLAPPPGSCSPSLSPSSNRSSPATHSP

As to `CCCCOCC1CO1` (stereo not drawn), the compound was called inactive in [1], in [2], in test [3], in [4], in test [5] and in [6]. Besides, the compound was called inactive in test [7], in test [8], in test [9], in [10] and in test [11].

In the case of `CCN(CC)C1CCCCC1`, the compound was called inactive in test [1], in [2], in test [3], in test [4], in [12] and in test [5]. Moreover, the compound was classed as inactive in [6], in [9], in test [10], in [11] and in test [13].

As for `Cc1cccc(N)c1`, the outcome in test [1], in test [2], in test [3], in test [4], in test [12] and in test [5] was inactive. For the same compound, the compound was classed as inactive in test [6], in test [14], in [15], in test [16], in [17] and in test [9]. For the same compound, the outcome in [18], in [19], in test [10] and in test [13] was inactive.

One may read the AC50 as the concentration at which the activity in the assay is half-maximal. On to `CC(C)Nc1ccc(Nc2ccccc2)cc1`, for which the compound was called inactive in [1], in test [2], in test [3], in test [4], in [6] and in test [7]. Moreover, the compound was classed as inactive in [8], in [20] and in test [13]. The concentration at half-maximal activity (AC50) is 8.92 µM (active) in test [5]; 8.11 µM (active) in test [14]; 13.2 µM (active) in test [15]; 8.53 µM (active) in [16]; 8.74 µM (active) in test [17]; 17.4 µM (active) in [18]. Besides, the AC50 is 1.82 µM (active) in test [19], 23.9 µM (active) in [10] and 2.71 µM (active) in [11].

As for `OCC(F)(F)OC(F)(F)C(F)(F)OC(F)(F)CO`, the compound was called inactive in test [1], in [2], in [3], in test [4], in [12] and in test [5]. The compound was classed as inactive in test [6], in [14], in test [15], in test [16], in [17] and in test [9]. For the same compound, the result in test [18], in test [19], in [10], in test [11] and in [13] was inactive.

In the case of `CC(C)(C)OOC(C)(C)C`, the call in test [1], in [2], in [3], in test [4], in test [12] and in test [5] was inactive. Also, the result in test [6], in test [14], in test [15], in test [16], in test [17] and in test [9] was inactive. Besides, the result in [18] and in test [19] was inactive.

For the compound `CSC(C)(C)C=NO`, the compound was called inactive in [1], in test [2], in test [3], in [4], in test [5] and in test [6]. Moreover, the result in test [14], in test [15], in [16], in [17], in test [8] and in test [9] was inactive. The outcome in [18] and in [19] was inactive.

As for `CC(Cc1ccc(OCC(=O)O)cc1)NCC(O)c1csc(C(F)(F)F)n1` (stereo not drawn), the call in test [1], in test [2], in [3], in [4], in [5] and in test [6] was inactive. The compound was called inactive in [7], in test [14], in test [15], in test [16], in test [17] and in test [18]. Also, the outcome in test [19] and in test [10] was inactive.

For the compound `OCC(F)(F)OC(F)(F)C(F)(F)OC(F)(F)C(F)(F)OC(F)(F)CO`, the result in [1], in [2], in [3], in test [4], in [12] and in [6] was inactive. The result in test [14], in test [15], in [16], in test [17], in test [8] and in test [9] was inactive. Besides, the result in test [18], in test [10], in [11] and in test [13] was inactive. Further, the concentration at half-maximal activity (AC50) in test [5] was 33.2 µM (active); in test [19], 5.95 µM (active) and 35.3 µM (active).
